Screening results: PubChem BioAssay, National Center for Advancing Translational Sciences (NCATS)
CRE Fsk mod – modulators of forskolin-stimulated CRE signaling in CHO cells; CHO CRE-bla reporter (cAMP response element driving beta-lactamase), forskolin EC10, beta-lactamase ratio; Potency, µM (series often up to 38.2 µM), for the others: at the highest dose activity change, negative = inhibition, actives largely listed as activators; hit rate 2.5% among 71,000; AID 662; active = well fitted activation curve with a large enough effect in the signal ratio, with a control signal flat, not every such curve was filed as active; inconclusive = small, poorly fitted or top-dose-only effect, or effect the other way, or a change in a side signal; the % refers to the signal ratio; also: % of control where 0% means no effect
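Modulation of forskolin-driven signalling is measured in CHO cells carrying a CRE-controlled beta-lactamase reporter. Cells are stimulated with EC10 NKH 477 in the presence of titrated compound for 3 h at 37 °C, then loaded with CCF4 for 2 h at room temperature.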
HEK293 cAMP ctrl – counter-screen for TSHR agonists: cAMP increase in parental HEK293 | parental HEK293 CNG cAMP sensor, membrane potential fluorescence | Potency, µM (top dose mostly 57.1 µM), inactives show top-dose activation, actives largely listed as activators | hit rate 2.5% among 73,000; active = well fitted activation curve with a large enough effect; inconclusive = small, poorly fitted or top-dose-only effect; inactive = no such curve, though single readings can be large or run the other way; also: % of control where 0% means no effect; nearly all actives have a fitted effect of over 55% in size
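Parental HEK 293 cells stably expressing a modified CNG channel (no TSHR) report cAMP rise as membrane depolarization. Membrane potential dye with 100 uM RO 20-1724 was loaded for 60 min at room temperature, then compound added for 30 min; fluorescence read at 590 nm.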
TSHR agonist – TSH receptor (human) agonism; P16473; HEK293-CNG-TSHR cells (CNG channel as cAMP sensor), membrane potential dye, cAMP; Potency, µM (series often up to 57.1 µM), for inactives: at the highest dose activation, most hits filed as activators; hit rate 0.48% among 73,000; AID 926; active = well fitted activation curve with a large enough effect in the main read-out, with a control signal flat, not every such curve was filed as active; inconclusive = small, poorly fitted or top-dose-only effect, or a change in a side signal; inactive = no such curve, though single readings can be large or run the other way; % of control where 0% means no effect;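 also: the control signal comes from parental cells without the receptor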
Target sequence (P16473 whole entry, looked up): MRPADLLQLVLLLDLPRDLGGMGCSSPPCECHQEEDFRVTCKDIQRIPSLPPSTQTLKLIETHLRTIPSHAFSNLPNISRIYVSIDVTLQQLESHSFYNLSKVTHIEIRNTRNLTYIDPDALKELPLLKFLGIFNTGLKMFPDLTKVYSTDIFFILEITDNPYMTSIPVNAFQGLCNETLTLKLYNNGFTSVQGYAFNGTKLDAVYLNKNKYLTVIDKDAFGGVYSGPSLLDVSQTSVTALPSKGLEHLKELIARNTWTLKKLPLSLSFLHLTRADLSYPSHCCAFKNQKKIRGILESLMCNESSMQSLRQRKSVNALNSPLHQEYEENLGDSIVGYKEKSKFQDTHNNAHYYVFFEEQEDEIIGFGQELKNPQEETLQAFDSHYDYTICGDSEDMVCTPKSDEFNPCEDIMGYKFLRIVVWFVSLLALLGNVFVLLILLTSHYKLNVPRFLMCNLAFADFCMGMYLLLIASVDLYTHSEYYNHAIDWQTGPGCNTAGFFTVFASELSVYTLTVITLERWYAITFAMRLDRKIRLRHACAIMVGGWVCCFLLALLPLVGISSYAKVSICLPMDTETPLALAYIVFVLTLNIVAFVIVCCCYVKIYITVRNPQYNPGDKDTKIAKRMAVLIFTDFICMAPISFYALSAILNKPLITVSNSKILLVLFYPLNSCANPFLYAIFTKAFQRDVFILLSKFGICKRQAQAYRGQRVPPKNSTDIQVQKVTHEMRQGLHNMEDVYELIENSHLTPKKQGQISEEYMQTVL
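HEK 293 cells stably expressing TSHR and a cAMP-gated CNG channel; parental CNG-only cells as counterscreen. Cells preloaded 60 min with membrane potential dye plus 100 uM RO 20-1724, then compound 30 min; fluorescence read at 590 nm.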
Hsp90 Hop PPI – changes Hsp90-Hop TPR2A binding signal, up or down. AlphaScreen TPR2A-His6 binding biotin-Hsp90 C-terminal peptide. Potency, µM (highest dose often 57 µM), inactives show top-dose activity change, negative = inhibition. hit rate 0.44% among 71,000; active = well fitted curve in either direction with a large enough effect; inconclusive = small, poorly fitted or top-dose-only effect, or another doubt; also: % is scaled to controls: 0 for no effect and ±100 for the full control effect
IkB signaling – suppresses IkB signaling in ABC-DLBCL reporter cells; Potency, µM (doses to about 57.1 µM), for inactives: at the top dose IkBa stabilization activation; AID 445; ABC-DLBCL IkBa-CBG/CBR dual luciferase ratio, 4 h; response scale: scaled: untreated 0%, proteasome inhibitor 100%; hit rate 0.04% among 110,000; active = well fitted curve in the direction sought with a large enough effect in the signal ratio, not every such curve was filed as active; inconclusive = small, poorly fitted or top-dose-only effect, or a change in a side signal; the % refers to the signal ratio;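 also: the direction sought is a rising ratio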
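In this assay, an IκBα–CBG68 fusion accumulates when IKK-driven degradation is blocked; native CBR normalizes for cell number. OCI-Ly3 cells were treated 4 h with compound and doxycycline, then green and red light read after Chroma-Glo addition.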
Numbers without * were called inactive; ? = inconclusive; nt = not tested or not shown; ! = not active in a repeat; [ ] = another dose, or the depositor's remark. An excerpt weighted towards active compounds, which were near 3.5% of everything screened. Potency is read from the fitted curve at half-maximal effect.

SMILES | CRE Fsk mod | HEK293 cAMP ctrl | TSHR agonist | Hsp90 Hop PPI | IkB signaling
Cc1ccc(CSc2nnc(-c3cccs3)n2C)cc1 | 4.0% | 24.0% | 28.8% | -0.7% | 2.4%
O=C(NCc1ccccc1Cl)c1ccc(NC(=O)N2CCSc3ncccc32)cc1 | nt | nt | nt | nt | 0.8%
COc1cccc(NC(=O)c2ccccc2-c2nc(-c3cccc(C)c3)no2)c1 | ? | 15.8µM* | ? | 5.8% | ?
COC(=O)c1[nH]c2ccc(Cl)cc2c1NC(=O)CN1CCc2cc(OC)c(OC)cc2C1 | 12.5% | -12.4% | -8.8% | -5.3% | ?
CCOC(=O)CSc1nc2cc(OCC)ccc2cc1C#N | 2.4% | ? | ? | 24.0% | -1.2%
COc1ccccc1CNC(=O)C(NS(=O)(=O)c1ccc2c(c1)CCN2C(C)=O)C(C)C (stereo not drawn) | nt | nt | nt | nt | -0.8%
CCOC(=O)C1=C(c2ccccc2)NC(=O)NC1c1ccc(OCC#N)c(OC)c1 (stereo not drawn) | 8.2% | 22.4% | 4.6% | 0.3% | -1.4%
Clc1ccccc1C(c1ccccc1)(c1ccccc1)n1ccnc1 | 21.1%[17.1 µM] | 20.9%[25.6 µM] | 39.8µM*! | -13.9%[26 µM] | 2.8%[25.6 µM]
COCCn1c(=O)c(-c2ccc(Cl)cc2)nc2cnc(N3CCOCC3)nc21 | 1µM* | 13.8% | -2.8% | -8.8% | -2.3%[11.4 µM]
COc1ccc(C(c2sc3ncnn3c2O)N2CC(C)OC(C)C2)cc1OC (stereo not drawn) | 12.6µM* | 0.1% | 7.3% | -4.4% | 12.1%
COc1ccc(C(=O)c2oc3ccccc3c2NC(=O)c2cccc(OC)c2)cc1 | nt | nt | nt | nt | -4.4%
Cc1ccc(N2CCN(C(=O)c3cnn(-c4ccc(F)cc4F)c3C3CCN(C(=O)OC(C)(C)C)CC3)CC2)c(C)c1 | nt | nt | nt | nt | 2.0%
CCSc1nc2c(c(=O)[nH]c(=O)n2C)n1C/C=C(/C)Cl | 2.51µM* | 15.5% | 8.2% | -0.6% | 0.2%
CSc1nc2c(c(=O)[nH]c(=O)n2C)n1C/C=C(\C)Cl | 12.6µM* | ? | ? | 1.4% | 0.1%
O=C1c2cccnc2-c2ncccc21 | ? | 2.8% | 1.2% | -25.8% | -0.9%
Cc1ccccc1OCC(=O)Nc1ccccc1N1CCOCC1 | ? | 25.1µM* | ? | 7.4% | -0.4%
COc1ccccc1N1CCN(C(c2ccc(Cl)cc2)c2nnnn2C(C)(C)C)CC1 (stereo not drawn) | 2.2% | 2µM* | ? | -7.5% | ?
Cc1cc(C)n(-c2nnc(C)n2/N=C/c2ccccc2OCc2ccccc2Cl)n1 | ? | 1.26µM* | ? | ? | ?
COc1ccc(N(C(=O)c2ccco2)S(=O)(=O)c2cccs2)cc1 | ? | ? | ? | -2.2% | -0.9%
Cc1cc(N2CCCCC2)n2nc(C)c(-c3ccccc3)c2n1 | 15.8µM* | 38.4% | 1.3%[11.4 µM] | ? | -2.3%
Clc1cccc(Cl)c1Cn1cnc2c(N3CCCCCC3)ncnc21 | 2µM* | ? | ? | -0.2% | 0.3%
Cc1cccc(C)c1NC(=O)CSc1nnc(-c2ccoc2C)n1C | 2.2% | 10.3% | 0.4% | 0.6% | 0.5%
Cc1ccc(S(=O)(=O)C(C#N)c2nc3ccccc3nc2N2CC(C)OC(C)C2)cc1C (stereo not drawn) | 3.98µM* | 6.2% | nt | -7.2% | 1.3%
CC(C)C(c1nnnn1Cc1ccco1)N1CCN(C2CCCC2)CC1 (stereo not drawn) | -15.8% | ? | ? | ? | 3.0%
COc1ccc(C)cc1NC(=O)CN1CCN(c2ccccc2F)CC1 | ? | 15.8µM* | ? | 3.9% | 0.2%
SMILES | CRE Fsk mod | HEK293 cAMP ctrl | TSHR agonist | Hsp90 Hop PPI | IkB signaling
CCN(CC)c1ccc2c(Cl)c(Br)c(=O)oc2c1 | ? | ? | ? | 25.1µM* | ?
COc1cccc(N(C(=O)c2cccs2)c2nc3ccccc3s2)c1 | 3.16µM* | 12.6µM* | ? | 1.1% | 0.9%
Cc1ccc(-c2nn3c(-c4ccco4)nnc3c3ccccc23)cc1S(=O)(=O)NCC1CCCO1 (stereo not drawn) | ? | 20µM* | ? | -3.6% | -2.7%
CCOc1ccc(OCC)c(NS(=O)(=O)c2ccc(-c3coc(C)n3)cc2)c1 | nt | nt | nt | nt | 1.7%
CCCn1c(C)nc2c(N(C)CCN(C)C)nc(C)nc21 | 4.4% | 8.9% | 4.7% | -2.8% | nt
Cc1nn(Cc2ccc(Cl)cc2)c(C)c1NC(=O)c1cc(-c2ccc3c(c2)OCO3)on1 | ? | 5.8% | 2.7% | 1.2% | 13.5%
O=c1c(-c2cc(F)cc(F)c2)nc2cnc(Oc3ccccc3)nc2n1C1CC1 | ? | 16.1% | -15.9% | -4.2% | 1.6%[11.4 µM]
CCc1cccc2nc3c(c([Si](C)(C)C)c12)Cn1c-3cccc1=O | 12.6µM* | ? | ? | 17.9% | nt
COc1ccc(Cn2nnnc2CN(Cc2cc3ccc(C)cc3[nH]c2=O)C2CCCC2)cc1 | ? | ? | ? | -0.3% | 1.3%
COc1ccccc1N1CCN(C(c2ccccc2Cl)c2nnnn2C(C)(C)C)CC1 (stereo not drawn) | ? | ? | ? | 0.5% | 0.8%
COc1ccccc1-n1cnc2cc(NCc3ccco3)ccc21 | 12.6µM* | 6.5% | 7.7% | -18.0% | ?
COc1cccc(NC(=O)CCN2CCN(c3ccccc3F)CC2)c1 | nt | 25.1µM* | ? | nt | nt
CCOc1ccc(-c2[nH]nc3c2C(c2ccc4c(c2)OCO4)C(C#N)=C(N)O3)cc1OC (stereo not drawn) | 2.51µM* | -9.1% | 0.8% | ? | 5.2%
CC(C)(CN)CN | 0.4%[7.6 µM] | 0.9%[11.4 µM] | 0.5%[11.4 µM] | -4.4%[11 µM] | 0.1%[11.4 µM]
CCOC(=O)c1cnc(-n2nc(C)cc2C)nc1Nc1ccc2c(c1)OCO2 | -2.0% | 10.7% | 13.4% | -3.1% | -2.4%
CCSc1nc2c(c(=O)n(C)c(=O)n2C)n1Cc1ccc(Cl)cc1 | 12.5% | ? | ? | -0.4% | ?
O=C(c1cnccn1)N1CCC[C@@]2(CCN(C(c3ccccc3)c3ccccc3)C2)C1 | 5.0% | ? | ? | -4.9% | 4.4%[11.4 µM]
Cc1cccc(-c2c3c(=O)n(C)c(=O)n(C)c3cn2C(C)C)c1 | 3.98µM* | 6.1% | 4.4% | -5.1% | -3.3%
C1CCN(c2nc3nonc3nc2N2CCCCC2)CC1 | 13.8% | ? | ? | -3.0% | 1.4%
Cc1ccc(-c2nc3ccccc3n3c(-c4ccccc4)c4c(=O)n(C)c(=O)n(C)c4c23)cc1 | nt | nt | nt | nt | -2.5%
Clc1ccc(-c2nc(NCCN3CCOCC3)c3ccccc3n2)cc1 | 7.6% | -11.9% | nt | 0.2% | 1.1%
Nc1nonc1-c1nc2ccccc2n1CC(=O)N1CCN(c2ccc(F)cc2)CC1 | -10.7% | 25.1µM* | ? | -5.6% | 1.9%
Cc1cc(C)n(-c2nnc(C)n2/N=C/c2cc(Br)ccc2OCc2ccccc2)n1 | ? | 3.16µM* | ? | -13.3%[11 µM] | ?
COc1ccc(-n2nnnc2SCC(=O)Nc2ccc3c(c2)OCCO3)cc1OC | 10µM* | -4.0% | 5.1% | -4.1% | -1.0%
